Results published in the supplement of paper PMC9177965.

The molecules below were run on HT29 RNF43 G659fs (RNF43 659mut, CRISPR-edited) (assay: cell viability activity relative to DMSO (negative = inhibition); higher = more viable cells (less growth inhibition)). Details: 5 µM; 96 h.
Experimental: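 Broad Repurposing Library primary screen at a single dose of 5 uM. HT29 sg-Ctrl and HT29 RNF43 G659fs CRISPR-edited isogenic cells were seeded at 2500 cells/well in 384-well plates in duplicate and treated for 96 h. Viability was read by CellTiter-Glo and reported as % activity relative to DMSO, with MG132 as the positive control (negative = growth inhibition).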
`CCN(CC)C(=S)SSC(=S)N(CC)CC` showed a cell viability activity of -79.2%.
Molecule `Cc1cc(C(=O)NOCCO)c(Nc2ccc(I)cc2F)n(C)c1=O` has a cell viability activity of -83.4%.
Molecule `COc1cc(N2CCC(N)CC2)ccc1Nc1ncc(Cl)c(-c2c[nH]c3ccccc23)n1` has a cell viability activity of -95.8%.
With `CC(C)(C)c1ccc(-c2nc3ccccc3[nH]2)cc1` the cell viability activity was -58.2%.
For `Cc1ccccc1CN1C(=O)C2=C(CCN(Cc3ccccc3)C2)N2CCN=C12`, the cell viability activity was -72.9%.
`Nc1ccccc1NC(=O)c1ccc(CNc2nccc(-c3cccnc3)n2)cc1` showed a cell viability activity of -87.7%.
For `O=C1NCN(c2ccccc2)C12CCN(CCCC(c1ccc(F)cc1)c1ccc(F)cc1)CC2`, the cell viability activity was -27.2%.
In the case of `OCCN1CCN(CCCN2c3ccccc3Sc3ccc(Cl)cc32)CC1`, the cell viability activity is reported as -53.2%.
`C=CCCCCCCCCC(=O)O` was tested, and the cell viability activity was -66.5%.
Molecule `CC(=O)c1c(C)c2cnc(Nc3ccc(N4CCNCC4)cn3)nc2n(C2CCCC2)c1=O` has a cell viability activity of -37.2%.
`C[C@H]1O[C@@H](O[C@H]2CC[C@@]3(C)[C@H](CC[C@@H]4[C@@H]3C[C@@H](O)[C@]3(C)[C@@H](C5=CC(=O)OC5)CC[C@]43O)C2)C[C@H](O)[C@@H]1O[C@H]1C[C@H](O)[C@H](O[C@H]2C[C@H](O)[C@H](O[C@@H]3O[C@H](CO)[C@@H](O)[C@H](O)[C@H]3O)[C@@H](C)O2)[C@@H](C)O1` was tested, and the cell viability activity was -90.5%.
`COCCOC(=O)C1=C(C)NC(C)=C(C(=O)OC/C=C/c2ccccc2)C1c1cccc([N+](=O)[O-])c1` (stereo not given) was tested, and the cell viability activity was -57.6%.
`C=CC(=O)Nc1cccc(Sc2nc(Nc3ccc(N4CCN(C)CC4)cc3)ncc2Cl)c1` gave a cell viability activity of -59.9%.
`O=C1NCCN1CCN1CCC(c2cn(-c3ccc(F)cc3)c3ccc(Cl)cc23)CC1` was tested, and the cell viability activity was -93.7%.
With `Fc1ccc(-n2cc(CCCCN3CCC4(CC3)OCc3ccccc34)c3ccccc32)cc1` the cell viability activity was -70.6%.
`COc1ccccc1S(=O)(=O)Nc1ccc2c(c1)CN(C)C(=O)N2` gave a cell viability activity of -56.4%.
For `CN(C)C(=O)c1cc2cnc(Nc3ccc(N4CCNCC4)cn3)nc2n1C1CCCC1`, the cell viability activity was -26%.
In the case of `COC(=O)Nc1nc2ccc(SC(C)C)cc2[nH]1`, the cell viability activity is reported as -43.7%.
Work on `CNc1nc(-c2ccc3c(N)n[nH]c3c2)cc(N2C[C@@H](C(=O)NC3CCCCC3)CC[C@H]2C)n1` yielded a cell viability activity of -31.4%.
For `Nc1ncccc1-c1nc2ccc(-c3ccccc3)nc2n1-c1ccc(C2(N)CCC2)cc1`, the cell viability activity was -70.4%.
`O=C(Nc1cc(C(F)(F)F)cc(C(F)(F)F)c1)c1cc(Cl)ccc1O` was tested, and the cell viability activity was -94.4%.
Work on `CCCSc1ccc2[nH]c(NC(=O)OC)nc2c1` yielded a cell viability activity of -63.8%.
Work on `NC1(Cc2ccc(Cl)cc2)CCN(c2ncnc3[nH]ccc23)CC1` yielded a cell viability activity of -39.2%.
`COc1ccc(F)c(F)c1C(=O)c1cnc(NC2CCN(S(C)(=O)=O)CC2)nc1N` was tested, and the cell viability activity was -69%.
Molecule `C[C@@H]1COCCN1c1cc(=O)n2c(n1)N(Cc1cncc(Cl)c1)[C@H](C(F)(F)F)CC2` has a cell viability activity of -57.9%.
`Cn1cc(CNCC2CCN(c3ncc(C(=O)NO)cn3)CC2)c2ccccc21` was tested, and the cell viability activity was -95.9%.
With `O=C(Nc1c[nH]nc1-c1nc2ccc(CN3CCOCC3)cc2[nH]1)NC1CC1` the cell viability activity was -72.3%.
Molecule `CCN(CC)CCNC(=O)c1ccc(NC(C)=O)cc1` has a cell viability activity of -53.2%.
`CC(CN1c2ccccc2Sc2ccccc21)N(C)C` (stereo not given) was tested, and the cell viability activity was -40.7%.
In the case of `COC(=O)Nc1ccc(-c2nc(N3CCOCC3)c3cnn(C4CCN(Cc5cccnc5)CC4)c3n2)cc1`, the cell viability activity is reported as -55.8%.
Work on `COC(=O)[C@]12CCC(C)(C)C[C@H]1[C@H]1C(=O)C=C3[C@@]4(C)C=C(C#N)C(=O)C(C)(C)[C@@H]4CC[C@@]3(C)[C@]1(C)CC2` yielded a cell viability activity of -96.8%.
`COc1ccc2c(O[C@@H]3C[C@H]4C(=O)N[C@]5(C(=O)NS(=O)(=O)C6CC6)C[C@H]5/C=C\CCCCN(C)C(=O)[C@@H]4C3)cc(-c3nc(C(C)C)cs3)nc2c1C` was tested, and the cell viability activity was -30%.
Work on `CNC(=O)c1ccccc1Nc1nc(Nc2ccc(N3CCOCC3)cc2OC)ncc1Cl` yielded a cell viability activity of -73.1%.
Work on `Cc1nc2ccccc2n1Cc1ccc(Cl)cc1` yielded a cell viability activity of -60.5%.
With `CNCCn1c(=O)c2cc(OC)c(OC)cc2c2cnc3cc4c(cc3c21)OCO4` the cell viability activity was -81.7%.
`CN1CCN(S(=O)(=O)c2ccc(-c3cnc(N)c(C(=O)Nc4cccnc4)n3)cc2)CC1` gave a cell viability activity of -46.3%.
`CCNC(=O)Nc1ccc(-c2nc3c(c(N4CCOC[C@@H]4C)n2)CCN(C2COC2)C3)cc1` showed a cell viability activity of -36.7%.
`C1=N/C2=N/c3ccc(OCCN4CCCC4)c(c3)COC/C=C/COCc3cccc(c3)C(=C1)N2` was tested, and the cell viability activity was -41.5%.
With `COc1cc(F)c(F)c(Nc2ccc(I)cc2F)c1NS(=O)(=O)C1(C[C@H](O)CO)CC1` the cell viability activity was -74.1%.
In the case of `O=c1[nH]cc(F)c(=O)[nH]1`, the cell viability activity is reported as -32.3%.
